# Reference: publication PMC11006913
# Key:
# Assay in all cases: PBM; 200 nM protein, PBS
# Conditions in all cases: dsDNA, one strand shown
# MSX2 [1] = target: MSX2 (Homo sapiens, UniProt P35548 130-214, R199I)
# PITX2 = PITX2 (Homo sapiens, UniProt Q99697 72-157)
# MSX2 [2] = target: MSX2 (Homo sapiens, UniProt P35548 130-214)
# MSX2 [3] = target: MSX2 (Homo sapiens, UniProt P35548 130-214, F161Y)
# VAX1 [4] = target: VAX1 (Homo sapiens, UniProt Q5SQQ9 86-172)
# VAX1 [5] = target: VAX1 (Homo sapiens, UniProt Q5SQQ9 86-172, T142I)
# VAX1 [6] = target: VAX1 (Homo sapiens, UniProt Q5SQQ9 86-172, K157R)
# ALX1 [7] = target: ALX1 (Homo sapiens, UniProt Q15699 118-204, L144V)
# ALX1 [8] = target: ALX1 (Homo sapiens, UniProt Q15699 118-204, L144R)
# ALX1 [9] = target: ALX1 (Homo sapiens, UniProt Q15699 118-204)
# HOXD13 [10] = target: HOXD13 (Homo sapiens, UniProt P35453 263-343, T313R)
# HOXD13 [11] = target: HOXD13 (Homo sapiens, UniProt P35453 263-343)
# HOXD13 [12] = target: HOXD13 (Homo sapiens, UniProt P35453 263-343, T313A)
# HOXA2 = HOXA2 (Homo sapiens, UniProt O43364 129-215, R185K)
# ALX3 [13] = target: ALX3 (Homo sapiens, UniProt O95076 139-225, N203Q)
# ALX3 [14] = target: ALX3 (Homo sapiens, UniProt O95076 139-225)
# ALX3 [15] = target: ALX3 (Homo sapiens, UniProt O95076 139-225, L168Q)
# ALX3 [16] = target: ALX3 (Homo sapiens, UniProt O95076 139-225, L168V)
# ALX3 [17] = target: ALX3 (Homo sapiens, UniProt O95076 139-225, N203S)
# PROP1 [18] = target: PROP1 (Homo sapiens, UniProt O75360 56-141)
# PROP1 [19] = target: PROP1 (Homo sapiens, UniProt O75360 56-141, R99H)
# PROP1 [20] = target: PROP1 (Homo sapiens, UniProt O75360 56-141, F88S)
# Sequence of PROP1 (Homo sapiens, UniProt O75360 56-141, F88S) (O75360 56-141 F88S): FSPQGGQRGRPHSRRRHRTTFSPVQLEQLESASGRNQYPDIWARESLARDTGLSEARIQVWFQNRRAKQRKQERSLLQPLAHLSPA
# Sequence of VAX1 (Homo sapiens, UniProt Q5SQQ9 86-172) (Q5SQQ9 86-172): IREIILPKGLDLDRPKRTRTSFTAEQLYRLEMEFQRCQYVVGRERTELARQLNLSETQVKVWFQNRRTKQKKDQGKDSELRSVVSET
# Sequence of MSX2 (Homo sapiens, UniProt P35548 130-214, F161Y) (P35548 130-214 F161Y): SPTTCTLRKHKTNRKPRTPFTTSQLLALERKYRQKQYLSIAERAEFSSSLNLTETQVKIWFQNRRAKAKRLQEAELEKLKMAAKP
# Sequence of MSX2 (Homo sapiens, UniProt P35548 130-214, R199I) (P35548 130-214 R199I): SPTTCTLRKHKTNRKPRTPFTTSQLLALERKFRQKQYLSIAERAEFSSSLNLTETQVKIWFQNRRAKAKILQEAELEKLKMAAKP
# Sequence of MSX2 (Homo sapiens, UniProt P35548 130-214) (P35548 130-214): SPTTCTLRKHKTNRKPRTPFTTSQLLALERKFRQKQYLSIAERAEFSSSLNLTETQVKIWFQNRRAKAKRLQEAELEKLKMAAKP
# Sequence of VAX1 (Homo sapiens, UniProt Q5SQQ9 86-172, T142I) (Q5SQQ9 86-172 T142I): as the sequence (Q5SQQ9 86-172) above, with T57I counted along it
# Sequence of VAX1 (Homo sapiens, UniProt Q5SQQ9 86-172, K157R) (Q5SQQ9 86-172 K157R): as the sequence (Q5SQQ9 86-172) above, with K72R counted along it
# Sequence of HOXA2 (O43364 129-215 R185K): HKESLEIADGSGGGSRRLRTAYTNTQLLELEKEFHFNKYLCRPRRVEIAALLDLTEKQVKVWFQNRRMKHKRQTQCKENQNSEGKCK
# Sequence of PROP1 (Homo sapiens, UniProt O75360 56-141) (O75360 56-141): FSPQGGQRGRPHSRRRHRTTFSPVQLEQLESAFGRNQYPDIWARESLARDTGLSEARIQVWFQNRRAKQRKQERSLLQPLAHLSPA
# Sequence of PROP1 (Homo sapiens, UniProt O75360 56-141, R99H) (O75360 56-141 R99H): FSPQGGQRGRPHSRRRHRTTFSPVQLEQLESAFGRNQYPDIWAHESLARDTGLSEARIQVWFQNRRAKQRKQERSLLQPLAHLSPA
# Sequence of ALX1 (Homo sapiens, UniProt Q15699 118-204) (Q15699 118-204): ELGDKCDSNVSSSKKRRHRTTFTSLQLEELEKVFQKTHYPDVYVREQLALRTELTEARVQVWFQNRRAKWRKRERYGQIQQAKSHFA
# Sequence of HOXD13 (Homo sapiens, UniProt P35453 263-343) (P35453 263-343): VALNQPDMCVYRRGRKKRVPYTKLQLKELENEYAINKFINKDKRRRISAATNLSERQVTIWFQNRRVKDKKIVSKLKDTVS
# Sequence of HOXD13 (Homo sapiens, UniProt P35453 263-343, T313R) (P35453 263-343 T313R): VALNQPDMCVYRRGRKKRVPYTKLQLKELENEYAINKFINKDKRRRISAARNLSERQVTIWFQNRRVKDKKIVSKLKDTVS
# Sequence of ALX3 (Homo sapiens, UniProt O95076 139-225, L168V) (O95076 139-225 L168V): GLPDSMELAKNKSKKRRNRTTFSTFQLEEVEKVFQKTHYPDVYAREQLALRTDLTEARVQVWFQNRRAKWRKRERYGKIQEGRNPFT
# Sequence of ALX3 (Homo sapiens, UniProt O95076 139-225, L168Q) (O95076 139-225 L168Q): as the sequence (O95076 139-225 L168V) above, with V30Q counted along it
# Sequence of ALX1 (Homo sapiens, UniProt Q15699 118-204, L144V) (Q15699 118-204 L144V): as the sequence (Q15699 118-204) above, with L27V counted along it
# Sequence of ALX3 (Homo sapiens, UniProt O95076 139-225, N203Q) (O95076 139-225 N203Q): as the sequence (O95076 139-225 L168V) above, with V30L, N65Q counted along it
# Sequence of ALX1 (Homo sapiens, UniProt Q15699 118-204, L144R) (Q15699 118-204 L144R): as the sequence (Q15699 118-204) above, with L27R counted along it
# Sequence of ALX3 (Homo sapiens, UniProt O95076 139-225) (O95076 139-225): as the sequence (O95076 139-225 L168V) above, with V30L counted along it
# Sequence of HOXD13 (Homo sapiens, UniProt P35453 263-343, T313A) (P35453 263-343 T313A): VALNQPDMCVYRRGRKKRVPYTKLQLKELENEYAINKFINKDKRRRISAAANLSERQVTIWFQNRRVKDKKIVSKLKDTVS
# Sequence of ALX3 (Homo sapiens, UniProt O95076 139-225, N203S) (O95076 139-225 N203S): as the sequence (O95076 139-225 L168V) above, with V30L, N65S counted along it
sequence,measurement,setting,value
GACCTCCC,binding signal,MSX2 [1],"9.42 upbm affinity estimate (log intensity, higher = more binding, comparable within an allelic series)"
same,binding signal,PITX2,"8.09 upbm affinity estimate (log intensity, higher = more binding, comparable within an allelic series)"
same,binding signal,MSX2 [2],"9.46 upbm affinity estimate (log intensity, higher = more binding, comparable within an allelic series)"
same,binding signal,MSX2 [3],"9.44 upbm affinity estimate (log intensity, higher = more binding, comparable within an allelic series)"
GAAGCAGC,binding signal,MSX2 [1],"9.64 upbm affinity estimate (log intensity, higher = more binding, comparable within an allelic series)"
same,binding signal,MSX2 [2],"9.57 upbm affinity estimate (log intensity, higher = more binding, comparable within an allelic series)"
same,binding signal,VAX1 [4],"7.06 upbm affinity estimate (log intensity, higher = more binding, comparable within an allelic series)"
same,binding signal,MSX2 [3],"9.57 upbm affinity estimate (log intensity, higher = more binding, comparable within an allelic series)"
same,binding signal,VAX1 [5],"7.19 upbm affinity estimate (log intensity, higher = more binding, comparable within an allelic series)"
same,binding signal,VAX1 [6],"6.96 upbm affinity estimate (log intensity, higher = more binding, comparable within an allelic series)"
CACGGTCG,binding signal,MSX2 [1],"9.6 upbm affinity estimate (log intensity, higher = more binding, comparable within an allelic series)"
same,binding signal,MSX2 [2],"9.56 upbm affinity estimate (log intensity, higher = more binding, comparable within an allelic series)"
same,binding signal,MSX2 [3],"9.58 upbm affinity estimate (log intensity, higher = more binding, comparable within an allelic series)"
GAACACCC,binding signal,MSX2 [1],"9.57 upbm affinity estimate (log intensity, higher = more binding, comparable within an allelic series)"
same,binding signal,MSX2 [2],"9.63 upbm affinity estimate (log intensity, higher = more binding, comparable within an allelic series)"
same,binding signal,MSX2 [3],"9.59 upbm affinity estimate (log intensity, higher = more binding, comparable within an allelic series)"
AAATATTT,binding signal,MSX2 [1],"10.7 upbm affinity estimate (log intensity, higher = more binding, comparable within an allelic series)"
same,binding signal,MSX2 [2],"11.1 upbm affinity estimate (log intensity, higher = more binding, comparable within an allelic series)"
same,binding signal,MSX2 [3],"11 upbm affinity estimate (log intensity, higher = more binding, comparable within an allelic series)"
CAATCAAA,binding signal,MSX2 [1],"10.9 upbm affinity estimate (log intensity, higher = more binding, comparable within an allelic series)"
CCTGACTC,binding signal,MSX2 [1],"9.6 upbm affinity estimate (log intensity, higher = more binding, comparable within an allelic series)"
same,binding signal,MSX2 [2],"9.49 upbm affinity estimate (log intensity, higher = more binding, comparable within an allelic series)"
same,binding signal,MSX2 [3],"9.54 upbm affinity estimate (log intensity, higher = more binding, comparable within an allelic series)"
AATTACTG,binding signal,MSX2 [1],"12.1 upbm affinity estimate (log intensity, higher = more binding, comparable within an allelic series)"
same,binding signal,MSX2 [2],"13.3 upbm affinity estimate (log intensity, higher = more binding, comparable within an allelic series)"
same,binding signal,MSX2 [3],"12.9 upbm affinity estimate (log intensity, higher = more binding, comparable within an allelic series)"
ATGATTAC,binding signal,MSX2 [1],"10.9 upbm affinity estimate (log intensity, higher = more binding, comparable within an allelic series)"
AGGCGTGA,binding signal,MSX2 [1],"9.57 upbm affinity estimate (log intensity, higher = more binding, comparable within an allelic series)"
same,binding signal,MSX2 [2],"9.37 upbm affinity estimate (log intensity, higher = more binding, comparable within an allelic series)"
same,binding signal,MSX2 [3],"9.36 upbm affinity estimate (log intensity, higher = more binding, comparable within an allelic series)"
CCACTGGC,binding signal,MSX2 [1],"9.65 upbm affinity estimate (log intensity, higher = more binding, comparable within an allelic series)"
same,binding signal,MSX2 [2],"9.69 upbm affinity estimate (log intensity, higher = more binding, comparable within an allelic series)"
same,binding signal,MSX2 [3],"9.68 upbm affinity estimate (log intensity, higher = more binding, comparable within an allelic series)"
CTAATCAA,binding signal,MSX2 [1],"11 upbm affinity estimate (log intensity, higher = more binding, comparable within an allelic series)"
TCCGCGGA,binding signal,MSX2 [1],"9.48 upbm affinity estimate (log intensity, higher = more binding, comparable within an allelic series)"
same,binding signal,MSX2 [2],"9.54 upbm affinity estimate (log intensity, higher = more binding, comparable within an allelic series)"
same,binding signal,VAX1 [4],"7.16 upbm affinity estimate (log intensity, higher = more binding, comparable within an allelic series)"
same,binding signal,MSX2 [3],"9.53 upbm affinity estimate (log intensity, higher = more binding, comparable within an allelic series)"
same,binding signal,VAX1 [5],"7.5 upbm affinity estimate (log intensity, higher = more binding, comparable within an allelic series)"
same,binding signal,VAX1 [6],"7.45 upbm affinity estimate (log intensity, higher = more binding, comparable within an allelic series)"
CCTACGGC,binding signal,MSX2 [1],"9.61 upbm affinity estimate (log intensity, higher = more binding, comparable within an allelic series)"
same,binding signal,ALX1 [7],"6.56 upbm affinity estimate (log intensity, higher = more binding, comparable within an allelic series)"
same,binding signal,ALX1 [8],"6.66 upbm affinity estimate (log intensity, higher = more binding, comparable within an allelic series)"
same,binding signal,MSX2 [2],"9.61 upbm affinity estimate (log intensity, higher = more binding, comparable within an allelic series)"
same,binding signal,MSX2 [3],"9.63 upbm affinity estimate (log intensity, higher = more binding, comparable within an allelic series)"
same,binding signal,ALX1 [9],"6.68 upbm affinity estimate (log intensity, higher = more binding, comparable within an allelic series)"
CGGCGGCA,binding signal,MSX2 [1],"9.49 upbm affinity estimate (log intensity, higher = more binding, comparable within an allelic series)"
same,binding signal,MSX2 [2],"9.38 upbm affinity estimate (log intensity, higher = more binding, comparable within an allelic series)"
same,binding signal,MSX2 [3],"9.41 upbm affinity estimate (log intensity, higher = more binding, comparable within an allelic series)"
ATTAAGAA,binding signal,MSX2 [1],"11.3 upbm affinity estimate (log intensity, higher = more binding, comparable within an allelic series)"
same,binding signal,MSX2 [2],"12 upbm affinity estimate (log intensity, higher = more binding, comparable within an allelic series)"
same,binding signal,MSX2 [3],"11.7 upbm affinity estimate (log intensity, higher = more binding, comparable within an allelic series)"
CAGGGCCA,binding signal,MSX2 [1],"9.52 upbm affinity estimate (log intensity, higher = more binding, comparable within an allelic series)"
same,binding signal,MSX2 [2],"9.57 upbm affinity estimate (log intensity, higher = more binding, comparable within an allelic series)"
same,binding signal,MSX2 [3],"9.56 upbm affinity estimate (log intensity, higher = more binding, comparable within an allelic series)"
AGCGGGGC,binding signal,MSX2 [1],"9.48 upbm affinity estimate (log intensity, higher = more binding, comparable within an allelic series)"
same,binding signal,HOXD13 [10],"9.49 upbm affinity estimate (log intensity, higher = more binding, comparable within an allelic series)"
same,binding signal,HOXD13 [11],"9.31 upbm affinity estimate (log intensity, higher = more binding, comparable within an allelic series)"
same,binding signal,MSX2 [2],"9.55 upbm affinity estimate (log intensity, higher = more binding, comparable within an allelic series)"
same,binding signal,HOXD13 [12],"9.49 upbm affinity estimate (log intensity, higher = more binding, comparable within an allelic series)"
same,binding signal,MSX2 [3],"9.55 upbm affinity estimate (log intensity, higher = more binding, comparable within an allelic series)"
CGACAATA,binding signal,MSX2 [1],"10.5 upbm affinity estimate (log intensity, higher = more binding, comparable within an allelic series)"
same,binding signal,MSX2 [2],"11 upbm affinity estimate (log intensity, higher = more binding, comparable within an allelic series)"
same,binding signal,MSX2 [3],"10.9 upbm affinity estimate (log intensity, higher = more binding, comparable within an allelic series)"
GTAATCAA,binding signal,MSX2 [1],"11.1 upbm affinity estimate (log intensity, higher = more binding, comparable within an allelic series)"
same,binding signal,HOXA2,"13.1 upbm affinity estimate (log intensity, higher = more binding, comparable within an allelic series)"
ATGGAAAT,binding signal,MSX2 [1],"10.4 upbm affinity estimate (log intensity, higher = more binding, comparable within an allelic series)"
same,binding signal,MSX2 [2],"10.7 upbm affinity estimate (log intensity, higher = more binding, comparable within an allelic series)"
same,binding signal,MSX2 [3],"10.6 upbm affinity estimate (log intensity, higher = more binding, comparable within an allelic series)"
GCTCCAGC,binding signal,MSX2 [1],"9.46 upbm affinity estimate (log intensity, higher = more binding, comparable within an allelic series)"
same,binding signal,ALX3 [13],"7.72 upbm affinity estimate (log intensity, higher = more binding, comparable within an allelic series)"
same,binding signal,MSX2 [2],"9.45 upbm affinity estimate (log intensity, higher = more binding, comparable within an allelic series)"
same,binding signal,ALX3 [14],"7.57 upbm affinity estimate (log intensity, higher = more binding, comparable within an allelic series)"
same,binding signal,ALX3 [15],"7.7 upbm affinity estimate (log intensity, higher = more binding, comparable within an allelic series)"
same,binding signal,ALX3 [16],"7.6 upbm affinity estimate (log intensity, higher = more binding, comparable within an allelic series)"
same,binding signal,MSX2 [3],"9.5 upbm affinity estimate (log intensity, higher = more binding, comparable within an allelic series)"
same,binding signal,ALX3 [17],"7.72 upbm affinity estimate (log intensity, higher = more binding, comparable within an allelic series)"
TAATCAAA,binding signal,MSX2 [1],"11.1 upbm affinity estimate (log intensity, higher = more binding, comparable within an allelic series)"
same,binding signal,MSX2 [2],"12.4 upbm affinity estimate (log intensity, higher = more binding, comparable within an allelic series)"
same,binding signal,MSX2 [3],"12.1 upbm affinity estimate (log intensity, higher = more binding, comparable within an allelic series)"
AGCGGCCT,binding signal,MSX2 [1],"9.45 upbm affinity estimate (log intensity, higher = more binding, comparable within an allelic series)"
same,binding signal,MSX2 [2],"9.32 upbm affinity estimate (log intensity, higher = more binding, comparable within an allelic series)"
same,binding signal,MSX2 [3],"9.44 upbm affinity estimate (log intensity, higher = more binding, comparable within an allelic series)"
GATGTTTA,binding signal,MSX2 [1],"10.5 upbm affinity estimate (log intensity, higher = more binding, comparable within an allelic series)"
same,binding signal,MSX2 [2],"10.9 upbm affinity estimate (log intensity, higher = more binding, comparable within an allelic series)"
same,binding signal,MSX2 [3],"10.8 upbm affinity estimate (log intensity, higher = more binding, comparable within an allelic series)"
GGTAATCA,binding signal,MSX2 [1],"11 upbm affinity estimate (log intensity, higher = more binding, comparable within an allelic series)"
same,binding signal,HOXA2,"13.3 upbm affinity estimate (log intensity, higher = more binding, comparable within an allelic series)"
ATAATCAC,binding signal,MSX2 [1],"11.1 upbm affinity estimate (log intensity, higher = more binding, comparable within an allelic series)"
CCTGTGCC,binding signal,MSX2 [1],"9.49 upbm affinity estimate (log intensity, higher = more binding, comparable within an allelic series)"
same,binding signal,MSX2 [2],"9.41 upbm affinity estimate (log intensity, higher = more binding, comparable within an allelic series)"
same,binding signal,PROP1 [18],"6.6 upbm affinity estimate (log intensity, higher = more binding, comparable within an allelic series)"
same,binding signal,PROP1 [19],"6.69 upbm affinity estimate (log intensity, higher = more binding, comparable within an allelic series)"
same,binding signal,PROP1 [20],"6.62 upbm affinity estimate (log intensity, higher = more binding, comparable within an allelic series)"
same,binding signal,MSX2 [3],"9.42 upbm affinity estimate (log intensity, higher = more binding, comparable within an allelic series)"
GATAATCA,binding signal,MSX2 [1],"10.9 upbm affinity estimate (log intensity, higher = more binding, comparable within an allelic series)"
CCAATCAA,binding signal,MSX2 [1],"11 upbm affinity estimate (log intensity, higher = more binding, comparable within an allelic series)"
CCCTAGCG,binding signal,MSX2 [1],"9.48 upbm affinity estimate (log intensity, higher = more binding, comparable within an allelic series)"
same,binding signal,MSX2 [2],"9.29 upbm affinity estimate (log intensity, higher = more binding, comparable within an allelic series)"
same,binding signal,PROP1 [18],"6.52 upbm affinity estimate (log intensity, higher = more binding, comparable within an allelic series)"
same,binding signal,PROP1 [19],"6.7 upbm affinity estimate (log intensity, higher = more binding, comparable within an allelic series)"
same,binding signal,VAX1 [4],"6.79 upbm affinity estimate (log intensity, higher = more binding, comparable within an allelic series)"
same,binding signal,PROP1 [20],"6.73 upbm affinity estimate (log intensity, higher = more binding, comparable within an allelic series)"
same,binding signal,MSX2 [3],"9.37 upbm affinity estimate (log intensity, higher = more binding, comparable within an allelic series)"
same,binding signal,VAX1 [5],"7.2 upbm affinity estimate (log intensity, higher = more binding, comparable within an allelic series)"
same,binding signal,VAX1 [6],"6.92 upbm affinity estimate (log intensity, higher = more binding, comparable within an allelic series)"
